T cruzi growth-1 – T. cruzi proliferation inhibition; AID 624255; actives 5.9% (n = 77,000); T. cruzi beta-gal in NIH3T3, GalScreen luminescence, 90 h; inhibition, % at 8.34 µM;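 active = mean inhibition above about 93%, with at least 55% of replicates each passing it, limit read from the data, passing the limit was not always enough; inconclusive = only one of those two conditions holds; inactive = neither condition holds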
C diff growth – inhibitors of Clostridium difficile growth; actives 0.25% (n = 86,000); growth activity, negative = inhibition, % at 16 µg/mL (by protocol); Clostridium difficile clinical isolate growth, OD600, 24 h; stronger effect = lower value;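 active = mean growth activity at or below -80% and every replicate also at or below -80%; inconclusive = mean at or below -80% but some replicate above -80%; inactive = mean growth activity above -80%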;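 also: 0% = DMSO wells and -100% = levofloxacin 16 µg/mL wells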
Pf Dd2 growth – P. falciparum Dd2 growth inhibition | SYBR Green, 72 h; stronger effect = lower value | activity change, % at 10 µM | actives 2.3% (n = 94,000); in the data active = activity change below about -80%; inconclusive = no clear call, values can overlap the other calls
T cruzi growth-2 – blocks T. cruzi growth in NIH3T3 host cells | inhibition, % at 8.35 µM | shares compounds with T cruzi growth-1 | AID 651739 | T. cruzi beta-gal in NIH3T3, GalScreen luminescence, 90 h | actives 72% (n = 5,600);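 active = mean replicate inhibition above about 95% and at least 55% of replicates individually reaching it, limit read from the data; inconclusive = only one of the two criteria is met; inactive = neither criterion is met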
T cruzi growth-3 – Trypanosoma cruzi proliferation inhibition | shares compounds with T cruzi growth-1 | T. cruzi beta-gal in NIH3T3, GalScreen luminescence, 90 h | inhibition, % at 2.09 µM | actives 21% (n = 5,600);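 active = mean inhibition above about 95%, with at least 55% of replicates also reaching it, limit read from the data; inconclusive = meets just one of the two conditions; inactive = meets neither condition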;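 also: plate controls were neutral control median for no effect and positive control median for full effect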
NIH3T3 tox – NIH/3T3 (mouse) viability loss. shares compounds with T cruzi growth-1. NIH/3T3 viability, CellTiter-Glo ATP luminescence, 90 h. cytotoxicity (signal decrease), % at 8.35 µM. actives 14% (n = 5,600). AID 651742;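 active = mean signal decrease across replicates above about 35% based on untreated-well scatter, with enough replicates individually passing, limit read from the data; inconclusive = no rule stated though some were filed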;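 also: 0% = median of neutral control wells and 100% = median of positive control wells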
NIH3T3 tox 2 – NIH/3T3 (mouse) viability loss | shares compounds with T cruzi growth-1 | NIH/3T3 viability, CellTiter-Glo ATP luminescence, 90 h | inhibition, % at 24.9 µM | actives 56% (n = 5,600);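 active = mean loss of cell viability signal at or above a set limit, and enough replicates individually reaching it; inconclusive = meets only the mean limit or only the replicate share; inactive = meets neither condition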;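 also: 0% = median of neutral control wells and 100% = median of positive control wells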
An asterisk follows results filed as active; ? = inconclusive; . = no result shown. Shown are actives, neighbours in structure and some others; about 6.7% of the full set was active somewhere.

SMILES	T cruzi growth-1	C diff growth	Pf Dd2 growth	T cruzi growth-2	T cruzi growth-3	NIH3T3 tox	NIH3T3 tox 2
N#C[C@H]1[C@H](c2ccc(C#Cc3cccc(F)c3)cc2)[C@@H](CO)N1C(=O)C1CCOCC1	-12	3	-29	.	.	.	.
CO[C@@H](CN(C)S(=O)(=O)c1cccc(Cl)c1)[C@H](C)CN([C@@H](C)CO)S(=O)(=O)c1cccc(Cl)c1	110*	.	-13	93	38	49*	72*
CCC(=O)N1[C@H](CO)[C@H](c2ccc(C3=CCCCC3)cc2)[C@@H]1CNC1CCCC1	.	17	-76	.	.	.	.
C[C@@H]1CN([C@H](C)CO)C(=O)c2cccc(NC(=O)CCCCCC(=O)Nc3ccccc3N)c2O[C@H]1CN(C)S(=O)(=O)c1ccc(Cl)cc1	92	-6	-80	.	.	.	.
COc1ccccc1CNC(=O)C[C@@H]1CC[C@@H]2[C@H](COC[C@@H](O)CN2Cc2cccc(-c3ccncc3)c2)O1	92	6	.	.	.	.	.
COc1ccc(CN2C[C@@H](C)[C@H](OC)CN(C)C(=O)c3ccc(NC(=O)c4nc5ccccc5s4)cc3OC[C@@H]2C)cc1	102*	5	-70	115*	79	-3	-38
COc1ccc(S(=O)(=O)N2CCCCN3[C@H](CO)[C@@H](c4ccc(C#CC5CC5)cc4)[C@@H]3C2)cc1	117*	-5	2	109*	88	19	55*
C[C@@H]1CN([C@@H](C)CO)C(=O)c2cc(C3=CCCCC3)cnc2O[C@@H]1CN(C)Cc1cccc(F)c1	112*	16	-1	98*	54	4	44*
Cc1ccc(S(=O)(=O)N(C)C[C@H]2Oc3ccc(NC(=O)CCC(F)(F)F)cc3CC(=O)N([C@@H](C)CO)C[C@@H]2C)cc1	17	-5	-45	.	.	.	.
C[C@H](CO)N1C[C@H](C)[C@H](CN(C)Cc2ccccc2F)Oc2cc(C3=CCCC3)ccc2S1(=O)=O	76	-2	-75	.	.	.	.
C[C@H]1CN([C@@H](C)CO)C(=O)c2cc(NC(=O)CCCCCC(=O)Nc3ccccc3N)ccc2O[C@@H]1CN(C)S(=O)(=O)c1cn(C)cn1	.	10	20	.	.	.	.
CN1C(=O)c2cc(NC(=O)Cc3cccs3)ccc2OC[C@H]2O[C@@H](CC(=O)N[C@H]3CCN(Cc4ccccc4)C3)CC[C@H]21	75	-2	.	.	.	.	.
C[C@@H]1CN([C@H](C)CO)S(=O)(=O)c2ccc(/C=C/c3ccccc3)cc2O[C@@H]1CN(C)C(=O)c1ccncc1	13	-14	8	.	.	.	.
COc1ccccc1S(=O)(=O)N(C)C[C@H]1Oc2cc(C#CCC(C)C)ccc2S(=O)(=O)N([C@H](C)CO)C[C@@H]1C	79	3	-58	.	.	.	.
CN(C)C(=O)C[C@@H]1CC[C@@H]2[C@H](COC[C@@H](O)CN2C(=O)C2CC2)O1	23	-4	1	.	.	.	.
CNC[C@H]1Oc2cc(C#CC3(O)CCCC3)ccc2S(=O)(=O)N([C@H](C)CO)C[C@@H]1C	40	0	-1	.	.	.	.
COc1ccccc1-c1ccc2c(c1)O[C@@H](CN(C)S(=O)(=O)c1ccc(F)cc1)[C@@H](C)CN([C@@H](C)CO)S2(=O)=O	103*	5	-73	109*	90	50*	45*
COc1ccccc1-c1ccc([C@@H]2[C@@H](CO)N(C(=O)C3CC3)C23CN(C(C)=O)C3)cc1	.	3	-15	.	.	.	.
OC[C@H]1[C@@H](c2ccccc2)[C@H](CNCC2CCC2)N1CC1CC1	31	9	-27	.	.	.	.
CCNC(=O)C[C@@H]1CC[C@@H](NC(=O)C2CC2)[C@H](CO)O1	6	.	1	.	.	.	.
COCC#Cc1ccc([C@H]2[C@@H](CO)N3C(=O)CN(C(=O)c4cccnc4)C[C@@H]23)cc1	.	11	13	.	.	.	.
COCC#Cc1ccc([C@@H]2[C@H](CO)N3C(=O)CN(C(=O)Nc4ccccc4F)C[C@@H]23)cc1	.	7	3	.	.	.	.
COc1ccccc1CNC(=O)C[C@@H]1C[C@@H]2c3cc(NC(=O)CC4CC4)ccc3O[C@@H]2[C@@H](CO)O1	16	0	-22	.	.	.	.
COCC(=O)N(C)C[C@H]1Oc2cc(C#CC3CCCC3)ccc2S(=O)(=O)N([C@@H](C)CO)C[C@H]1C	5	.	3	.	.	.	.
C[C@H]1CN([C@@H](C)CO)S(=O)(=O)c2ccc(C#Cc3ccccn3)cc2O[C@H]1CN(C)CC1CC1	20	4	-49	.	.	.	.
SMILES	T cruzi growth-1	C diff growth	Pf Dd2 growth	T cruzi growth-2	T cruzi growth-3	NIH3T3 tox	NIH3T3 tox 2
COc1ccccc1S(=O)(=O)N[C@H]1CC[C@H](CCn2cc(C3CCCC3)nn2)O[C@H]1CO	.	-2	-5	.	.	.	.
CC=Cc1ccc2n(c1=O)C[C@H]1[C@H](CO)[C@@H](C(=O)NCc3ccccc3Cl)N(S(C)(=O)=O)[C@@H]21 (mixture of isomers)	107*	-9	.	74	13	0	12
C[C@@H]1CCCCO[C@H](CN(C)Cc2ccccc2)[C@@H](C)CN([C@@H](C)CO)C(=O)c2cc(NS(=O)(=O)c3ccccc3)ccc2O1	-68	.	-41	.	.	.	.
C[C@@H]1CN([C@@H](C)CO)S(=O)(=O)c2ccc(/C=C/c3ccccc3)cc2O[C@H]1CN(C)C(=O)Nc1ccc(F)cc1	131*	-9	-73	99*	96*	39*	61*
CO[C@H]1CN(C)C(=O)c2cc(NC(=O)NC(C)C)ccc2OC[C@H](C)N(CC2CC2)C[C@H]1C	3	-1	13	.	.	.	.
N#C[C@H]1[C@@H](c2ccccc2-c2ccccc2F)[C@@H](CO)N1C(=O)C1CC1	.	-11	5	.	.	.	.
CO[C@@H](CN(C)S(=O)(=O)c1ccc(C)cc1)[C@H](C)CN(Cc1ccccc1Cl)[C@@H](C)CO	65	.	-27	.	.	.	.
CCCC#Cc1ccc([C@@H]2[C@@H](C#N)N(C(=O)C3CCCC3)[C@H]2CO)cc1	102*	-5	-23	96*	102*	24	39*
